Source: PubChem BioAssay (NCATS)
Records with an inconclusive call do not appear. Activity calls are given as the source filed them. Calls come from the whole dose curve.

What follows are compounds tested against Thyroid hormone receptor beta (Homo sapiens) (UniProt P10828) (assay: qHTS assay for small molecule agonists of thyroid hormone receptor beta signaling (AID 588545)). Settings: TR-UAS-bla GripTite HEK 293, beta-lactamase ratio, agonist mode, 18 h, percent of T3 response, DMSO as zero; series mostly up to 76.7 µM.
Chain of Thyroid hormone receptor beta (Homo sapiens) (P10828 whole entry, looked up): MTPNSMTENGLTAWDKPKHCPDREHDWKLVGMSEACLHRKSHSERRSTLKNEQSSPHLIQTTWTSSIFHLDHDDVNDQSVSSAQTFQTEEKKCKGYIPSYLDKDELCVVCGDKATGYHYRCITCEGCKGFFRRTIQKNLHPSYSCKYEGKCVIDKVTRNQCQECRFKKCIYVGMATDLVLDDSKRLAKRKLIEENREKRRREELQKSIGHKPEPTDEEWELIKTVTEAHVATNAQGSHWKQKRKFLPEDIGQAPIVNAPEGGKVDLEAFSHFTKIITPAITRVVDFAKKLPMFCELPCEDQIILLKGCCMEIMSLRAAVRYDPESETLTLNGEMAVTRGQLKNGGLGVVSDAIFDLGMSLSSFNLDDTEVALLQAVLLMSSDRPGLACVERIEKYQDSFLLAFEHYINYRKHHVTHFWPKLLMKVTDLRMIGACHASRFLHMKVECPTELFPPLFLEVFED
From the text: NIH Chemical Genomics Center [NCGC]
U.S. Environmental Protection Agency [EPA]
National Institutes of Environmental Health Sciences [NIEHS]
National Toxicology Program [NTP]
Thyroid hormone receptor (TR) belongs to nuclear hormone receptor superfamily. There are two subtypes for TR: TR-alpha and TR-beta. TR-beta plays a major role in regulating plasma cholesterol levels and it mediates the biological activities of thyroid hormone. Screening environmental chemicals on TR-beta signaling will provide important information for the mechanism of compound action.
NCGC Assay Protocol Summary
Using a beta-lactamase reporter-gene under control of the TR response element, a cell-based assay [GeneBLAzer TR-UAS-bla-GripTite assay developed by Invitrogen] was used to measure TR-beta signaling in agonist mode. TR-UAS-bla-GripTite HEK 293 cells were used with assay medium containing 2% charcoal/dextran FBS, 0.1 mM NEAA and 1 mM sodium pyruvate. The assay was performed in clear bottom black Greiner 1536-well plates. T3 was used as a positive control in the screen. Library compounds were measured for their ability to stimulate the reporter gene activity. Compounds were screened in a titration series in 1536-well format. The fluorescence intensity (405 nm excitation, 460/530 nm emission) was measured using an EnVision plate reader. Data was normalized relative to T3 control (10 nM, 100%), and DMSO only wells (basal, 0%). Concentration-response titration points for each compound were fitted to the Hill equation yielding concentrations of half-maximal stimulation (EC50) and maximal response (efficacy) values.
qHTS protocol for TR-beta beta-lactamase assay in agonist mode
[Step] [Parameter] [Value] [Description]
1. Reagent; 6 uL; 2500 cells/well
2. Incubation; 37 C for 4 hrs
- Dose response; start 3.8 uM, 1:3 dilutions, duplicates in first column
- Two columns of each 10 and 0.4 nM (finals) concentrations.
5. Incubation; 37 C for 18 hrs
6. Detection reagent; 1 uL of CCF4-dye
7. Incubation; RT for 2 hrs
8. Detection; Fluorescence; Envision plate reader

Structure (SMILES) | outcome
C=CCOC(Cn1ccnc1)c1ccc(Cl)cc1Cl (stereo not given) | inactive
N#Cc1nn(-c2c(Cl)cc(C(F)(F)F)cc2Cl)c(N)c1S(=O)C(F)(F)F (stereo not given) | inactive
CNC(=O)Oc1cccc2ccccc12 | inactive
O=C(NC(=O)c1c(F)cccc1F)Nc1cc(Cl)c(OC(F)(F)C(F)C(F)(F)F)cc1Cl (stereo not given) | inactive
O=C(CCl)c1ccc(Cl)cc1Cl | inactive
COP(=O)(OC)OC=C(Cl)Cl | inactive
Oc1c(Br)cc(Br)cc1Br | inactive
O=c1n(Cl)c(=O)n(Cl)c(=O)n1Cl | inactive
COP(=O)(OC)C(O)C(Cl)(Cl)Cl (stereo not given) | inactive
CCC(=O)O[C@H]1CC[C@H]2[C@@H]3CCC4=CC(=O)CC[C@]4(C)[C@H]3CC[C@]12C | inactive
CN(C)C(=S)SSC(=S)N(C)C | inactive
CCOP(=S)(OCC)O/N=C(\C#N)c1ccccc1 | inactive
CCNc1nc(Cl)nc(NCC)n1 | inactive
C[C@@H]1C[C@@H]([C@H](O)CC2CC(=O)NC(=O)C2)C(=O)[C@@H](C)C1 | inactive
CCCCCCCCC(=O)NCc1ccc(O)c(OC)c1 | inactive
